CYP2C9 activ: CYP2C9 (human) activation | P11712 | recombinant CYP2C9, luciferin-H conversion, luminescence; stronger effect = higher value; factor 1 = untreated enzyme, 0 = blocked | activation factor at 5 µM | hit rate 1.4% among 96,000;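 active = activation factor of 2 or more for CYP2C9 at a 5 µM dose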;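 also: 0 = sulfaphenazole-blocked wells and 1 = vehicle-only wells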
PLK1 PBD inh: Plk1 (human) PBD binding inhibition. hit rate 0.13% among 97,000. P53350. inhibition, %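 (tested at about 20 µM)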. Plk1 PBD phosphopeptide binding, fluorescence polarization. AID 693; in the data active = inhibition above about 34%, passing the limit was not always enough
Target sequence (P53350 whole entry, looked up): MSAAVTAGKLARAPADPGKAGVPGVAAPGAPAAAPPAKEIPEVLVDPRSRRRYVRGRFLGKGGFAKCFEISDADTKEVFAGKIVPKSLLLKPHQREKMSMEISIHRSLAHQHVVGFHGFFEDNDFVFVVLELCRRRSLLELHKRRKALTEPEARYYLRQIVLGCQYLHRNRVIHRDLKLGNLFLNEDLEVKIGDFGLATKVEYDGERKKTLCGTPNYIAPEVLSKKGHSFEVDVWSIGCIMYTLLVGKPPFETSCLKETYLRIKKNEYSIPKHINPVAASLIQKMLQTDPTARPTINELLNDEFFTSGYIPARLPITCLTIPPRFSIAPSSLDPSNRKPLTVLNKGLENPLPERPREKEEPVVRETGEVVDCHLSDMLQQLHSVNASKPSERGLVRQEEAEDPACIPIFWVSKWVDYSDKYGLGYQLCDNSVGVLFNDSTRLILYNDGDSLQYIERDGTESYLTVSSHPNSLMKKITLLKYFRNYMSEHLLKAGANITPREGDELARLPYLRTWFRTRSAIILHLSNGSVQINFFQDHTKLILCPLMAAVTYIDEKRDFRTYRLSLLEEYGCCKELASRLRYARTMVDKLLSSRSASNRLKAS
CYP2C19 activ: increases human CYP2C19 enzyme activity; activation factor at 5 µM; recombinant CYP2C19, luciferin-H EGE luminescence; stronger effect = higher value; 0 = fully inhibited enzyme, 1 = untreated enzyme; AID 1025; P33261; 96,000 tested, under 10 active;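 active = activation factor of at least 2 at 5 µM in the primary screen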;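 also: 0 = wells with 2.5 mM tranylcypromine and 1 = vehicle-only wells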
CYP2C19 inh: human CYP2C19 inhibition; CYP2C19 Supersomes, luciferin-H EGE luminescence, 30 min; hit rate 21% among 96,000; inhibition, % at 5 µM;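 active = CYP2C19 inhibition above a set limit at 5 µM in the primary screen, cut at about 50% in these data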;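 also: plate controls were negative control wells for no effect and 2.5 mM tranylcypromine positive control for full effect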
CYP2C9 inhib: inhibitors of human CYP2C9. P11712. CYP2C9 Supersomes, luciferin-H conversion, luminescence. inhibition, % at 5 µM. hit rate 20% among 96,000. AID 777;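 active = blocking of liver enzyme CYP2C9 beyond about 50% at 5 µM, limit read from the data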
PLK1 inh: inhibitors of human PLK1 kinase; P53350; recombinant PLK1 kinase, TR-FRET peptide phosphorylation; inhibition, % at 10 µM; hit rate 0.53% among 97,000;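 active = inhibition of 50% or more in the single-concentration screen; inactive = inhibition below 50%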;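 also: 0% = DMSO max control and 100% = H-89 dihydrochloride min control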
Starred values were filed as active, the others as inactive; / = no result given. Shown are actives, neighbours in structure and some others; about 28% of the full set was active somewhere.

SMILES	CYP2C9 activ	PLK1 PBD inh	CYP2C19 activ	CYP2C19 inh	CYP2C9 inhib	PLK1 inh
COc1cc(S(=O)(=O)N2CCCCC2)ccc1NC(C)=O	1.3	6	0.9	10	-26	3
COCCNC(=O)c1cc(-c2ccccc2OC)on1	2.6*	28	0.8	24	-158	-9
Cn1c(=O)cc(OCC(=O)NC2CCCCC2)c2ccccc21	1	-3	0.4	62*	2	-13
N#Cc1c2n(c3c(=O)n(CC(=O)c4ccc(Br)cc4)cnc13)CCCC2	0.9	6	0.5	53*	14	-5
Cc1ccc(S(=O)(=O)Nc2nc3n(n2)C(c2ccc(Cl)cc2)CC(=O)N3)cc1 (stereo not given)	1.1	4	1.2	-18	-12	-11
Cc1c(Cl)cccc1N(CC(=O)N1CCCCCC1)S(C)(=O)=O	1.1	/	0.6	38	-8	/
C=CCN1C(=O)CC(C(=O)NC)SC1=Nc1ccc(C(=O)OCC)cc1 (stereo not given)	0.7	0	0.9	11	25	-10
Cc1ccc(S(=O)(=O)N2CCN(C)CC2)cc1[N+](=O)[O-]	1.3	5	0.8	18	-34	-1
O=C(NCc1ccccc1)N(Cc1nc2ccccc2c(=O)[nH]1)C1CCCC1	0.5	11	0.6	43	53*	-12
COc1ccc(/C(C)=C2\SC(=S)N(CCC(=O)O)C2=O)cc1	0.9	6	1	-4	9	8
COc1ccc(CCNC(=O)C23CN(Cc4ccccc4)CC2C(c2cccc([N+](=O)[O-])c2)=NO3)cc1 (stereo not given)	0.7	5	0.7	31	26	-4
COC(=O)COc1ccc(C(=O)OC)cc1	0.7	-18	0.2	81*	29	-4
CCc1nnc(N/N=C/c2c(Cl)cccc2Cl)n1N	1.1	4	0.4	63*	-11	-4
CCCN(CCC)C(=O)CC(c1ccccc1)c1ccc(C)cc1O (stereo not given)	0.5	8	0.6	43	52*	-5
COc1cccc(C2C=C(c3cccs3)Nc3ncnn32)c1OC (stereo not given)	0.4	-14	0.6	43	56*	7
Cc1ccc(N/C=C/C(=O)c2sc(-c3ccccc3)nc2C)cc1	0.8	7	0.9	8	21	-2
Cc1ccc(C(=O)CSc2nnc(CNc3nc(-c4ccccc4)cs3)n2C)cc1	0.7	15	0.7	34	27	-7
Cn1c(C(=O)NCC2CCCO2)cc2c(=O)n3ccccc3nc21 (stereo not given)	0.8	-18	0.8	25	22	-5
CC(=O)Cc1nsc(Nc2ccc3c(c2)OCCO3)n1	0.3	-6	0.6	45	72*	-10
C=C(C)c1cccc(C(C)(C)NC(=O)N2CC(C)OC(C)C2)c1 (stereo not given)	0.9	-7	0.3	69*	8	-2
CC1=CCC2(CO)COC(c3ccccc3O)C1C2 (stereo not given)	0.9	/	0.6	35	12	/
CCOC(=O)CNS(=O)(=O)c1ccc(S(=O)(=O)N2CCCC2)cc1	0.9	-12	1	3	15	-11
COc1cccc2cc(C(=O)n3ccc(C)n3)c(=O)oc12	1.8	-10	1	5	-79	-11
O=C(NC1CCCC1)C1CCCN(S(=O)(=O)c2cccc3cccnc23)C1 (stereo not given)	2.6*	-6	0.9	8	-160	-9
CCOc1ccc(NC(=O)C(=O)NCCCn2ccnc2)cc1	0.4	-23	0.3	73*	60*	-4
SMILES	CYP2C9 activ	PLK1 PBD inh	CYP2C19 activ	CYP2C19 inh	CYP2C9 inhib	PLK1 inh
CCOC(=O)N1CCN(CC(=O)Nc2cccc(Br)c2)CC1	0.9	20	0.8	23	7	-9
CCC(C)(C)n1nnnc1C(C(C)C)N(Cc1ccco1)Cc1cc2cc3c(cc2[nH]c1=O)OCO3 (stereo not given)	1	-16	0.7	33	-1	-6
CCN(CC)CCCN1C(=O)C(=O)/C(=C(/O)c2ccccc2)C1c1cc(OC)ccc1OC (stereo not given)	1	/	1	1	1	/
O=C(COc1ccc2c(c1)OCO2)NC12CC3CC(CC(C3)C1)C2	0.3	-8	0.1	94*	75*	-4
COc1ccc(NC(=O)CC2C(=O)N(CCc3ccccc3)C(=S)N2Cc2cccnc2)cc1 (stereo not given)	0.1	-12	0.1	90*	92*	5
Cc1cc(=O)n2[nH]c(COc3ccccc3)nc2n1	0.8	-34	1	1	22	-8
NC(=O)C1CCN(C(=O)CN2CCc3ccccc32)CC1	1	-15	0.9	11	0	-6
